This is an account of results in PubChem BioAssay (NCI).

Assay in all cases: NCI-60 one-dose screen, 48 h (100 = growth as untreated, 0 = no growth, -100 = all killed)
Test [1] has as its system NCI-H23 lung.
In test [2] the test system is NCI-H226 lung.
The subject of test [3] is NCI-H322M lung.
Test [4] deals with HOP-62 NSCLC.
The subject of test [5] is NCI-H460 lung.
In test [6] the test system is HOP-92 NSCLC.
The subject of test [7] is NCI-H522 lung.
For test [8], the system named is A549/ATCC NSCLC.
For test [9], the system named is 786-0 renal.
Test [10] deals with COLO 205 colon.

Where “and” joins values, the source holds several entries; their conditions need not be identical. Equal values may be shown once. Compounds without any hit were thinned out: in the full panel of roughly 83,000, 20% have a hit.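 For each line, cells grew in 96-well plates with the test compound present at a single concentration for 48 hours.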 A number with no mark means an inactive call. Calls of active or inactive are those of the source. Rule for the calls: active = growth percent below 10; inactive = the rest.

Turning to `O=C1CCCCN1CCCCC#Cc1cccc(C#Cc2cccnc2)c1`, the growth is 88.5% in test [1] (10 µM unless noted); 78.1% in test [2] (10 µM unless noted); 180% in test [3] (10 µM unless noted); 114% and 98.7% in [4] (10 µM unless noted); 73% in test [5] (10 µM unless noted); 31.9% in test [6] (10 µM unless noted). In addition, the growth in test [7] (10 µM unless noted) was 75.7%; in test [8] (10 µM unless noted), 81%; in [9] (10 µM unless noted), 116% and 89.9%; in test [10] (10 µM unless noted) it was 83.5%.
Consider `CS(=O)(=O)Nc1cc(-c2ccc3ncnc(Nc4ccc(F)c(Cl)c4)c3c2)cnc1Cl`, for which the growth is 16.9% in test [1] (10 µM unless noted); 17.6% in test [2] (10 µM unless noted); 3.88% (active) in [3] (10 µM unless noted); 15.1% in test [4] (10 µM unless noted); 10.6% in test [5] (10 µM unless noted); -23.6% (active) in test [6] (10 µM unless noted). The growth is 14% in test [7] (10 µM unless noted), 1.72% (active) in test [8] (10 µM unless noted), 7.37% (active) in test [9] (10 µM unless noted) and -57.2% (active) in test [10] (10 µM unless noted).
With `COc1nc(=O)n(C2C=CC(=O)O2)cc1F` (configuration not stated), the growth in test [1] (10 µM unless noted) was 102%; in test [2] (10 µM unless noted), 106%; in test [3] (10 µM unless noted), 102%; in test [4] (10 µM unless noted), 110%; in [5] (10 µM unless noted), 110%; in test [6] (10 µM unless noted) it was 87.8%. The growth was 39.1% in test [7] (10 µM unless noted), 123% in test [8] (10 µM unless noted), 92.5% in [9] (10 µM unless noted) and 46.5% in [10] (10 µM unless noted).
Regarding `CC(=O)/C=C/c1ccc(OCc2ccc(Cl)cc2)cc1`, the growth in test [1] (10 µM) was 90.9%; in test [1] (100 µM), 37.1%; in test [2] (10 µM) it was 100%; in test [2] (100 µM) it was 49.6%; in test [3] (10 µM unless noted), 52.5% [100 µM]; in [4] (10 µM), 110%. Moreover, the growth in test [4] (100 µM) was 44.9%; in test [5] (10 µM), 101%; in test [5] (100 µM), 26.1%; in [6] (10 µM), 91.8%; in test [6] (100 µM), 11%; in test [7] (10 µM), 90.4%. Moreover, the growth was -3.06% (active) in [7] (100 µM); 75.9% in [8] (10 µM); 34.1% in test [8] (100 µM); 88.1% in test [9] (10 µM); 51.2% in test [9] (100 µM); 122% in test [10] (10 µM). In addition, in test [10] (100 µM), the growth is -21.9% (active).
With `CN(C)CCNc1ncc(F)c(-c2cnc3cc(-c4cnn(C)c4)ccn23)n1`, the growth in test [1] (0.005 µM) was 101%; in test [1] (30 µM), 56.9%; in test [2] (10 µM unless noted) it was 76.5% [30 µM]; in test [3] (0.005 µM), 95.6%; in test [3] (30 µM), 44.7%; in [4] (0.005 µM) it was 103%. For the same molecule, the growth in test [4] (30 µM) is 60.2%; in test [5] (0.005 µM), 101%; in test [5] (30 µM), 15.7%; in [6] (0.005 µM), 105%; in test [6] (30 µM), 61.4%; in test [7] (0.005 µM) it was 92.4%. The growth in test [7] (30 µM) is 51.9%; in test [8] (0.005 µM), 101%; in test [8] (30 µM), 34.3%; in test [9] (0.005 µM), 102%; in [9] (30 µM), 44.2%; in [10] (10 µM unless noted), 25.8% [30 µM].
With `O=C(NNC(=S)Nc1ccccc1)c1ccncc1`, the growth in [1] (10 µM unless noted) is 102%; in [2] (10 µM unless noted), 105%; in test [3] (10 µM unless noted), 108%; in test [4] (10 µM unless noted), 106%; in test [5] (10 µM unless noted), 118%; in test [6] (10 µM unless noted), 90.2%. Besides, the growth in test [7] (10 µM unless noted) is 97.3%; in test [8] (10 µM unless noted), 107%; in test [9] (10 µM unless noted) it was 98.5%; in [10] (10 µM unless noted) it was 128%.
As to `COCCn1cc(-c2nc(-c3cn(CCOC)c4ncccc34)cs2)c2ccccc21`, the growth is 56.2% in test [1] (10 µM unless noted); 87.3% in test [2] (10 µM unless noted); 59.2% in test [3] (10 µM unless noted); 67.8% in test [4] (10 µM unless noted); 56.6% in test [5] (10 µM unless noted); 66.4% in test [6] (10 µM unless noted). Also, the growth in test [7] (10 µM unless noted) is 53.4%; in test [8] (10 µM unless noted) it was 70.8%; in [9] (10 µM unless noted), 82.9%; in test [10] (10 µM unless noted), 18.8%.
`CCC(=O)Oc1cc(Cl)c(Cl)cc1Cl`: the growth in test [1] (10 µM unless noted) is 102%; in [2] (10 µM unless noted) it was 97.7%; in test [3] (10 µM unless noted), 104%; in test [4] (10 µM unless noted), 105%; in test [5] (10 µM unless noted), 104%; in test [6] (10 µM unless noted) it was 100%. In addition, the growth is 99.8% in test [7] (10 µM unless noted), 101% in test [8] (10 µM unless noted), 98.2% in [9] (10 µM unless noted) and 113% in test [10] (10 µM unless noted).
Take `CC[C@H](C)[C@H](NC(=O)[C@H](CCCCN)NC(=O)[C@H](CCCCN)NC(=O)[C@@H](NC(=O)[C@@H](NC(=O)[C@@H](N)Cc1cnc[nH]1)[C@@H](C)CC)[C@@H](C)CC)C(=O)N[C@@H](CCCNC(=N)N)C(=O)N[C@H](C(=O)N[C@@H](Cc1c[nH]c2ccccc12)C(=O)N[C@@H](Cc1ccc(O)cc1)C(=O)N[C@@H](CCCNC(=N)N)C(=O)N[C@@H](CCCCN)C(=O)N[C@@H](C)C(=O)N[C@@H](Cc1c[nH]c2ccccc12)C(=O)N[C@@H](Cc1cnc[nH]1)C(=O)N[C@H](C(=O)N[C@@H](CC(C)C)C(=O)NCC(=O)N[C@@H](CCCCN)C(=O)N[C@H](C(N)=O)C(C)C)C(C)C)[C@@H](C)O`: the growth in [1] (10 µM unless noted) was 17.2%; in [2] (10 µM unless noted) it was 29.8%; in test [3] (10 µM unless noted), 25.1%; in [4] (10 µM unless noted) it was 35.9%; in test [5] (10 µM unless noted), 7.38% (active); in test [6] (10 µM unless noted) it was 56.7%. Besides, the growth was 45.9% in [7] (10 µM unless noted), 39.2% in [8] (10 µM unless noted), -28.3% (active) in test [9] (10 µM unless noted) and -54.8% (active) in test [10] (10 µM unless noted).
For `COc1ccc(-c2cc3cnc4ccccc4c3oc2=O)cc1`, the growth in [1] (10 µM unless noted) is 94.4%; in test [2] (10 µM unless noted), 103%; in [3] (10 µM unless noted), 94.5%; in test [4] (10 µM unless noted), 105%; in test [5] (10 µM unless noted) it was 104%; in [6] (10 µM unless noted) it was 73.5%. Besides, the growth is 97.4% in test [7] (10 µM unless noted), 101% in [8] (10 µM unless noted), 89% in [9] (10 µM unless noted) and 103% in test [10] (10 µM unless noted).
On to `Clc1ccc2c(c1)N(c1ncnc3ccc(-c4cnc5[nH]ccc5c4)cc13)CC2`, for which the growth in [1] (10 µM unless noted) was 40.6%; in test [2] (10 µM unless noted) it was 40.9%; in test [3] (10 µM unless noted), 41.3%; in test [4] (10 µM unless noted) it was 13.8%; in test [5] (10 µM unless noted), 16.5%; in test [6] (10 µM unless noted), 14.8%. Also, the growth in [7] (10 µM unless noted) is 30.6%; in [8] (10 µM unless noted), 21.4%; in [9] (10 µM unless noted) it was 24.5%; in test [10] (10 µM unless noted) it was 45.1%.
